Test results: PubChem BioAssay AID1445 (SRMLSC, 2008)
In all, about 220,000 compounds went through this assay and about 910 (0.41%) were called active. The sample holds actives, similar compounds and a random draw of the others, so the mix is not that of the screen. Potency and affinity values are given separately. A number with no mark means an inactive call.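 The calls were made as follows: active = primary inhibition above the hit cutoff, then over 50% inhibition at one or more dose response concentrations (cut at about 23% in these data, passing the limit was not always enough); inconclusive = conflicting primary data, or primary hits not chosen for dose response; inactive = low primary inhibition, or under 50% at every dose.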

Target: Aminopeptidase N (Plasmodium falciparum (isolate 3D7)) (UniProt O96935)
Test: P. falciparum M1AAP inhibitors, biochemical, fluorogenic H-Leu-NHMec substrate, 1536-well (AID 1445);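 also: plate controls were DMSO full reaction for no effect and no enzyme background for full effect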
Conditions: recombinant M1AAP, H-Leu-NHMec fluorogenic kinetic assay; at 30 µM, hits give high values unless noted

Chain of Aminopeptidase N (Plasmodium falciparum (isolate 3D7)) (O96935 whole entry, looked up): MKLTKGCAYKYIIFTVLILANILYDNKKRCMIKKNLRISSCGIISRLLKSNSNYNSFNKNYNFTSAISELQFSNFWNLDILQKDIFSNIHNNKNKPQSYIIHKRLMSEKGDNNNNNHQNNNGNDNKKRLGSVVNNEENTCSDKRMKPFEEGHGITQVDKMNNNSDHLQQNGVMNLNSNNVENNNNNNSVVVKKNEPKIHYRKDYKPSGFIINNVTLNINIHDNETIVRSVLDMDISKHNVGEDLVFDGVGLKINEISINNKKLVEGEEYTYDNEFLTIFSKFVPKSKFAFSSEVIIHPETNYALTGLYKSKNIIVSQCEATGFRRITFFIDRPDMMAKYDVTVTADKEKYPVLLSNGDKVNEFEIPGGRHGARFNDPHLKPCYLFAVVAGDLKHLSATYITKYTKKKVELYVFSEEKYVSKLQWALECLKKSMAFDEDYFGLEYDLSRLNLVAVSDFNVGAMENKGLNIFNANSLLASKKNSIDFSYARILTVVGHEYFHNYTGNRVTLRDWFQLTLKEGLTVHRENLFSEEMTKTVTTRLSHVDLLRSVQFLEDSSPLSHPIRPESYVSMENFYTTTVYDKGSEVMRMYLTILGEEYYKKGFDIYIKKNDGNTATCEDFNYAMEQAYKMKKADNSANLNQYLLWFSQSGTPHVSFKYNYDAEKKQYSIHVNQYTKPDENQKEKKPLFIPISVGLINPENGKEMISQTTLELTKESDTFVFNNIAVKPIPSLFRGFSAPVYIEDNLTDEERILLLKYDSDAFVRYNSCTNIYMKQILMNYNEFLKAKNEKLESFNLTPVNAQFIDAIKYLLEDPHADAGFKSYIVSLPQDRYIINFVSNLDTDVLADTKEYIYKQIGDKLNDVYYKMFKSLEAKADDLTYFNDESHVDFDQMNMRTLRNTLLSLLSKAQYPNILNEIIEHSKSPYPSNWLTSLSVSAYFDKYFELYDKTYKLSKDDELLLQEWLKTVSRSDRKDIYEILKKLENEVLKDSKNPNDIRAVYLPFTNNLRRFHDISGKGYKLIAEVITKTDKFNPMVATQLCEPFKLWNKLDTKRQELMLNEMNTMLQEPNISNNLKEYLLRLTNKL

Question: For `CC(C)Oc1ccc2c3c(c(=O)oc2c1)CCC3`, which inhibition is on record?
Answer: 3.02%

Question: With `COc1ccc(C(c2c(C)n(C)n(-c3ccccc3)c2=O)c2c(C)n(C)n(-c3ccccc3)c2=O)cc1O` as the molecule, how does the inhibition read?
Answer: 2.02%

Question: For `O=C(O)c1ccccc1-c1nc2ccccc2[nH]1`, which inhibition is on record?
Answer: 0.23%

Question: How did the inhibition turn out when `O=C(O)C(Cc1ccccc1)N1C(=O)/C(=C/c2cccnc2)SC1=S` (stereo not drawn) was run?
Answer: 5.04%

Question: Which inhibition does the source give for `CC(C)(C)c1ccc(C(=O)/C=C2\NC(=O)CS2)cc1` here?
Answer: 7.72%

Question: Which inhibition does the source give for `O=C(N/N=C(\Cc1ncc[nH]1)c1ccccc1)c1cccnc1` here?
Answer: 16.6%

Question: With `CC(C)CN1C(=O)/C(=C/c2c(N3CCc4ccccc4C3)nc3ccccn3c2=O)SC1=S` as the molecule, how does the inhibition read?
Answer: 2.88%

Question: `COc1cc(C(=O)Nc2ccc(S(=O)(=O)Nc3ncccn3)cc2)c([N+](=O)[O-])cc1OC` was tested. Which inhibition did it give?
Answer: 1.81%

Question: Which inhibition does the source give for `CCC(=O)NC(=S)Nc1c(C)cc(Br)cc1C` here?
Answer: 0.48%

Question: For `Nc1cc(-c2ccccc2)nn1Cc1ccc(Cl)cc1`, which inhibition is on record?
Answer: 25.7% (active)

Question: With `N=c1c(C(=O)NCc2ccco2)cc2c(=O)n3ccccc3nc2n1Cc1ccccc1` as the molecule, how does the inhibition read?
Answer: 11.6%

Question: With `COc1ccccc1NC(=O)Cc1noc(CSc2nnc(C)n2C)n1` as the molecule, how does the inhibition read?
Answer: -2.44%

Question: How did the inhibition turn out when `N#Cc1c(N2C(=O)Nc3ccccc3N2O)sc2c1CCCCCC2` was run?
Answer: 11.8%

Question: With `CCOC(=O)c1c(N2C(=O)Nc3ccccc3N2O)sc2c1CCCC2` as the molecule, how does the inhibition read?
Answer: 4.01%

Question: How did the inhibition turn out when `CC(c1ccccc1)N1C(=O)/C(=C/c2ccncc2)SC1=S` (stereo not drawn) was run?
Answer: -2.44%

Question: With `COc1ccc(N/C(C)=C2/C(=O)C(=O)N(CCO)C2c2ccc([N+](=O)[O-])cc2)cc1` (stereo not drawn) as the molecule, how does the inhibition read?
Answer: 23.9% (active)

Question: Which inhibition does the source give for `CC1=C(C#N)C(=O)NC(=O)/C1=C\c1ccc(-c2cc(C)c(C)cc2[N+](=O)[O-])o1` here?
Answer: 11.9%

Question: With `Clc1ccc(CN2C3=NCCN3c3ccccc32)cc1` as the molecule, how does the inhibition read?
Answer: 7.94%

Question: For `CCc1cccc(CC)c1NC(=O)COn1nnc2ccc(C(F)(F)F)cc21`, which inhibition is on record?
Answer: -1.32%

Question: Which inhibition does the source give for `O=C(CSc1nc2ccccc2c(=O)n1-c1ccccc1)c1c[nH]c2ccccc12` here?
Answer: 1.41%

Question: How did the inhibition turn out when `CC(/C=N/NC(=O)CNc1n[nH]c(=O)[nH]c1=O)c1ccccc1` (stereo not drawn) was run?
Answer: 3.79%

Question: For `CS(=O)(=O)N(CC(=O)NCc1ccccc1Cl)C1CCCCC1`, which inhibition is on record?
Answer: -3.91%

Question: Which inhibition does the source give for `O=C1CC(c2ccccc2)Cc2nc3nc(C(F)(F)F)nn3cc21` (stereo not drawn) here?
Answer: -1.32%

Question: Which inhibition does the source give for `CS(=O)(=O)N1CCC(C(=O)NCc2ccc(F)cc2)CC1` here?
Answer: 12.5%

Question: With `O=C(Oc1ccccc1N1C(=O)C2CCCCC2C1=O)c1ccccc1F` (stereo not drawn) as the molecule, how does the inhibition read?
Answer: 4.73%

Question: How did the inhibition turn out when `O=C(Nc1ccc2snnc2c1)N1CCSCC1` was run?
Answer: 6.62%

Question: For `COC(=O)N/N=C/c1cc(Br)ccc1O`, which inhibition is on record?
Answer: 17.8%

Question: How did the inhibition turn out when `COc1ccc(/C=N/NC(=O)c2ccc(N)cc2)cc1Cn1cc([N+](=O)[O-])cn1` was run?
Answer: 16.6%

Question: `CCOc1ccc(C(Nc2cccnc2)c2cc(Cl)c3cccnc3c2O)cc1` (stereo not drawn) was tested. Which inhibition did it give?
Answer: -6.83%

Question: Which inhibition does the source give for `COc1ccc(/C=C/C(=O)Nc2sc(Cc3ccccc3)c(C)c2C(N)=O)cc1` here?
Answer: 10.2%

Question: For `O=S(=O)(Nc1nccs1)c1cc(Cl)ccc1Cl`, which inhibition is on record?
Answer: 25.8% (active)

Question: Which inhibition does the source give for `COC(=O)CN1C(=O)C2(C(C#N)=C(N)Oc3c2c(C)nn3-c2ccccc2)c2ccccc21` (stereo not drawn) here?
Answer: 4.95%

Question: With `CC(C)OC(=O)CSc1ncnc2c1cnn2Cc1ccccc1` as the molecule, how does the inhibition read?
Answer: 0.69%

Question: With `Cc1cc(NC(=O)CSCC(=O)N(c2ccc(F)cc2)C(C(=O)NC2CCCCC2)c2ccc(O)c(O)c2)no1` (stereo not drawn) as the molecule, how does the inhibition read?
Answer: 8.19%

Question: Which inhibition does the source give for `COc1ccc(CCN=C(N)NS(=O)(=O)c2ccccc2)cc1OC` here?
Answer: 0.37%

Question: With `CCC(C)[C@H](NC(=O)NC1CC1)C(=O)O` (stereo partly drawn) as the molecule, how does the inhibition read?
Answer: 5.68%

Question: With `Cc1nn(-c2ccccc2)c(C)c1/C=N/NC(=O)c1cc(C23CC4CC(CC(C4)C2)C3)[nH]n1` as the molecule, how does the inhibition read?
Answer: 8.14%

Question: With `O=C(O)c1cc(-c2ccc(/C=N/Nc3ccc(Cl)cc3)o2)ccc1Cl` as the molecule, how does the inhibition read?
Answer: 16.9%

Question: Which inhibition does the source give for `Cc1ccc(C(c2nnnn2CCC(C)C)N2CCN(C)CC2)cc1` (stereo not drawn) here?
Answer: -0.91%

Question: How did the inhibition turn out when `COc1c(C)cc(C(=O)C2CCCN(C(=O)c3cccc(F)c3)C2)cc1C` (stereo not drawn) was run?
Answer: 0.9%

Question: For `O=C(Cn1cncn1)N/N=C/c1ccncc1`, which inhibition is on record?
Answer: -2.16%

Question: `NNC(=O)C1CC1c1ccccc1` (stereo not drawn) was tested. Which inhibition did it give?
Answer: -1.25%

Question: `N/C(=N\OC(=O)c1cnn(-c2ccccc2)c1C(F)(F)F)c1ccc(C(F)(F)F)cc1` was tested. Which inhibition did it give?
Answer: 13.2%

Question: `COc1cc(/C=C2\SC(=S)N(Nc3ccccc3)C2=O)cc(OC)c1OC` was tested. Which inhibition did it give?
Answer: 0.45%

Question: With `CC(=O)c1ccc(NC(=O)C(Cc2ccccc2)NC(=O)c2ccco2)cc1` (stereo not drawn) as the molecule, how does the inhibition read?
Answer: 4.11%

Question: With `COc1ccc(S(=O)(=O)N(NC2=NS(=O)(=O)c3ccccc32)C(=O)C(C)C)cc1` as the molecule, how does the inhibition read?
Answer: 9.06%

Question: For `CCOc1ccc(-c2nnc3ccc(SCC(=O)Nc4nc5ccccc5s4)nn23)cc1`, which inhibition is on record?
Answer: -0.15%

Question: How did the inhibition turn out when `O=C(c1ccco1)n1nc(-c2cccnc2)nc1NCc1ccco1` was run?
Answer: 16.8%

Question: How did the inhibition turn out when `Cc1cc(C)c(S(=O)(=O)N2CCN(C)CC2)c(C)c1` was run?
Answer: 4.18%

Question: Which inhibition does the source give for `CCCOC(=O)c1ccc(Cl)c(NC(=O)c2cccnc2)c1` here?
Answer: 8.87%

Question: With `Cc1ccc(NC(=O)C(=O)NN)cc1` as the molecule, how does the inhibition read?
Answer: 3.55%

Question: With `Cc1cc(C(=O)COC(=O)c2ccc(N)c([N+](=O)[O-])c2)c(C)n1-c1ccc2c(c1)OCO2` as the molecule, how does the inhibition read?
Answer: 4.88%

Question: For `CC(C)(C)NC(=O)C(c1ccncc1)N(Cc1cccs1)C(=O)c1csnn1` (stereo not drawn), which inhibition is on record?
Answer: -14%

Question: `N=C1/C(=C\c2ccc(-c3ccc(C(=O)O)cc3)o2)C(=O)N=C2SC=C(c3ccccc3)N12` was tested. Which inhibition did it give?
Answer: 8.48%

Question: Which inhibition does the source give for `C=CCn1c(CNC(=O)c2ccccc2F)nnc1SCc1nc2ccccc2c(=O)[nH]1` here?
Answer: 7.18%

Question: `CC(C)(O)C(=O)N=Nc1c(O)[nH]c2ccccc12` was tested. Which inhibition did it give?
Answer: 1.86%

Question: How did the inhibition turn out when `O=C(c1ccc2c(=O)n3c(nc2c1)CCCCC3)N1CCN(c2ccccc2)CC1` was run?
Answer: 7.74%

Question: For `CCOC(=O)C(NC(=O)C1CCCN1C(=O)OCc1ccccc1)C(=O)OCC` (stereo not drawn), which inhibition is on record?
Answer: -8.77%

Question: For `O=C(COC(=O)/C=C/c1ccc(S(=O)(=O)N2CCOCC2)cc1)NCc1ccccc1`, which inhibition is on record?
Answer: 7.02%

Question: For `Cc1c(C)c2cc(Cl)c(O)c(CN3CCCCC3)c2oc1=O`, which inhibition is on record?
Answer: 36%

Question: How did the inhibition turn out when `COc1ccc(/C=C/C(=O)c2ccccc2)c(OC)c1` was run?
Answer: 10.2%

Question: How did the inhibition turn out when `Cc1ccc(S(=O)(=O)Nc2ccc(Cl)cc2C(=O)c2ccccc2)cc1` was run?
Answer: 3.73%

Question: For `CCC(C)(C)C1CCc2c(sc(NC(=O)c3cccs3)c2C(N)=O)C1` (stereo not drawn), which inhibition is on record?
Answer: -0.66%

Question: With `COc1ccc(-c2nn(-c3ccccc3)cc2/C=C/C(=O)OCC(=O)Nc2cccc(C#N)c2)cc1` as the molecule, how does the inhibition read?
Answer: 0.99%

Question: With `COc1ccc(OC)c(C(C)NC(=O)c2ccc(Br)cc2)c1` (stereo not drawn) as the molecule, how does the inhibition read?
Answer: 6.29%

Question: With `O=C(COC(=O)CCc1ccc(S(=O)(=O)N2CCOCC2)cc1)NCc1ccccc1Cl` as the molecule, how does the inhibition read?
Answer: -2.82%

Question: `O=[N+]([O-])c1ccc(Cl)c(-c2ccc(/C=N/c3c(-c4ccco4)nc4ccccn34)o2)c1` was tested. Which inhibition did it give?
Answer: 6.65%

Question: With `O=C(OCc1cc([N+](=O)[O-])cc2c1OCOC2)c1ccc2ccccc2n1` as the molecule, how does the inhibition read?
Answer: -2.61%

Question: Which inhibition does the source give for `Cc1ccc(C(=O)N/N=C\c2ccc(-c3ccc(Cl)cc3)o2)cn1` here?
Answer: 8.72%

Question: With `Cc1cc(C)cc(OCC(=O)N(Cc2cccs2)C2CCS(=O)(=O)C2)c1` (stereo not drawn) as the molecule, how does the inhibition read?
Answer: 2.35%

Question: Which inhibition does the source give for `CC1=CC(c2ccccc2)n2nc(NS(=O)(=O)c3ccc(C)cc3)nc2N1` (stereo not drawn) here?
Answer: 9.04%

Question: `COc1cc([N+](=O)[O-])ccc1NC(=O)CCCOc1ccc(C)cc1` was tested. Which inhibition did it give?
Answer: 17.4%

Question: How did the inhibition turn out when `CCN(CC)C(=O)c1sc2nc(-c3cccs3)cc(-c3cccs3)c2c1N` was run?
Answer: 7.47%

Question: `NS(=O)(=O)c1ccc(CCn2c(=S)[nH]c3ccc(F)cc3c2=O)cc1` was tested. Which inhibition did it give?
Answer: -3.16%

Question: How did the inhibition turn out when `Cc1ccc(C)c(NC2=NS(=O)(=O)c3ccccc32)c1` was run?
Answer: 3.34%

Question: With `COc1cc(/C=C2\SC(=O)N(c3ccc(Cl)cc3)C2=O)cc([N+](=O)[O-])c1O` as the molecule, how does the inhibition read?
Answer: 8.85%

Question: For `Cc1nn2c(N3CCOCC3)c3c(nc2c1-c1ccccc1)CCCC3`, which inhibition is on record?
Answer: 4.17%

Question: Which inhibition does the source give for `O=c1c2ccccc2nc(COc2ccccc2)n1/N=C/c1ccc(O)cc1O` here?
Answer: 19.8%

Question: With `CSc1ccc(C2C(C#N)=C(N)Oc3c2ccc(=O)c2c(C)oc(C)c32)cc1` (stereo not drawn) as the molecule, how does the inhibition read?
Answer: 23.3% (active)

Question: `NC(=O)N/N=C/c1ccc(-c2ccc([N+](=O)[O-])cc2)o1` was tested. Which inhibition did it give?
Answer: 2.91%

Question: How did the inhibition turn out when `Cc1c2c(nc3c(C(=O)NC4CCCCC4C)cnn13)CCCC2` (stereo not drawn) was run?
Answer: 3.74%

Question: For `COc1cc(C(=S)N2CCCC2)ccc1OS(=O)(=O)c1ccc(NC(C)=O)cc1`, which inhibition is on record?
Answer: -0.31%

Question: `O=C(NCCc1ccccc1)C1CCN(C(=O)c2sccc2-n2cccc2)CC1` was tested. Which inhibition did it give?
Answer: 5.4%

Question: How did the inhibition turn out when `COc1cccc(OC)c1OCCCOc1ccc(C)cc1Br` was run?
Answer: 3.98%

Question: With `Cn1c(=O)n(C)c2cc(NS(=O)(=O)c3cccs3)ccc21` as the molecule, how does the inhibition read?
Answer: 5.68%

Question: How did the inhibition turn out when `N#CCCN1CCN(C(=S)c2ccc(-c3ccc(Cl)c(Cl)c3)o2)CC1` was run?
Answer: 7.98%

Question: `COc1cccc(/C=N/Nc2ncnc3scc(-c4ccccc4)c23)c1O` was tested. Which inhibition did it give?
Answer: 2.95%

Question: Which inhibition does the source give for `CNC(=S)N/N=C(\C)c1ccc2c(c1)OCO2` here?
Answer: 6.47%

Question: `CCOc1cc(/C=N/O)ccc1OS(=O)(=O)c1ccc(C)cc1` was tested. Which inhibition did it give?
Answer: 13.6%

Question: With `O=C(c1ccc(F)cc1)N(NC(=O)C(O)(c1ccccc1)c1ccccc1)c1ccccc1` as the molecule, how does the inhibition read?
Answer: 0.71%

Question: For `COc1ccc(C2CCCN2C(=S)Nc2ccccc2C)cc1OC` (stereo not drawn), which inhibition is on record?
Answer: -1.92%

Question: Which inhibition does the source give for `Cc1ccc(CNC(=O)C2CCCN(S(=O)(=O)c3cccnc3)C2)cc1` (stereo not drawn) here?
Answer: 13%

Question: With `O=C1CC(c2ccco2)CC(O)=C1C=Nc1cc(Cl)ccc1Cl` (stereo not drawn) as the molecule, how does the inhibition read?
Answer: 4.23%
